Our source for the growth inhibition values is PubChem BioAssay (NCI).

Assay [1] in a line: NCI Yeast Anticancer Drug Screen. Data for the rad50 strain (AID 155).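 Further: 0% = growth of vehicle-only cultures of the same strain.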 Conditions: S. cerevisiae rad50 strain growth inhibition; at 50.0 µM; stronger effect = higher value. The method in brief:
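DNA repair mutant yeast, compound exposure, growth read-out; inhibition is taken relative to vehicle.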

Assay [2] can be described thus: NCI Yeast Anticancer Drug Screen. Data for the mec2-1 strain (AID 157). Conditions: S. cerevisiae mec2-1 strain, at 50.0 µM, stronger effect = higher value. The method in brief: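 Using mec2-1 yeast: add compound, measure growth, express inhibition versus vehicle-treated cultures.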
Assay [3] in a line: NCI Yeast Anticancer Drug Screen. Data for the sgs1 mgt1 strain (AID 161).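 Further: 0% = growth of cultures given vehicle only.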 Conditions: S. cerevisiae sgs1 mgt1 strain, at 50.0 µM, stronger effect = higher value. The method in brief: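 Yeast cells carrying a defined DNA-repair defect were exposed to test compounds. Growth inhibition was measured relative to vehicle-treated controls.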
Assay [4] is described as follows: NCI Yeast Anticancer Drug Screen. Data for the cln2 rad14 strain (AID 165).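 Further: 0% = growth equal to vehicle treated cultures.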 Conditions: S. cerevisiae cln2 rad14 strain, at 50.0 µM, stronger effect = higher value. A digest of the protocol: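 Yeast strain cln2 rad14, bearing defects in cell cycle control and DNA repair, serves as the test system; values reflect growth inhibition compared with vehicle.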
Assay [5] in a line: NCI Yeast Anticancer Drug Screen. Data for the bub3 strain (AID 167). Conditions: S. cerevisiae bub3 mutant strain, at 50.0 µM, stronger effect = higher value. A digest of the protocol: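 In this screen, a yeast mutant lacking normal mitotic checkpoint function is challenged with compound. Relative growth versus vehicle gives the inhibition value.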
Assay [6] in a line: NCI Yeast Anticancer Drug Screen. Data for the mlh1 rad18 strain (AID 175). Conditions: S. cerevisiae mlh1 rad18 strain growth inhibition; at 50.0 µM; stronger effect = higher value. The method in brief:
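Steps: expose repair-defective yeast to compound; measure growth; express inhibition against vehicle-treated controls.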

The panel holds about 79,000 compounds, 15% with a hit somewhere; the sample as a whole holds those more often. Values without a mark were called inactive. The source made the active and inactive calls. No stated cut-off is given here; in the data, active means growth inhibition above about 70%; inactive means the rest. Where a SMILES comes first, the peptide text is derived from it. [ ]: non-standard residue; d: D form. ξ: configuration not given here. ξPhe(4-N(CH2CH2Cl)2) = NC(Cc1ccc(N(CCCl)CCCl)cc1)C(=O)O

On to `CCN(CC)CCn1c(=O)c2ccccc2n(CCN(CC)CC)c1=O`, for which the growth inhibition in assay [1] was 19.6%; in assay [2], 13.1%; in assay [3], 22.5%; in assay [4], 20.8%; in assay [5], 12.7%; in assay [6], 10.4%.

As to `CCOP(=O)(OCC)/C(C#N)=C/c1cccc(OC)c1`, the growth inhibition is 57.5% in assay [1]; 46.7% in assay [2]; 45.6% in assay [3]; 16.9% in assay [4]; 30.8% in assay [5]; 63% in assay [6].

Regarding `O=P1(Oc2ccccc2)N(CCCl)CCN1c1ccccc1` (stereo unspecified), the growth inhibition in assay [1] is -12.2%; in assay [2] it was -44.8%; in assay [3], 7.15%; in assay [4], 13.2%; in assay [5] it was 32.1%; in assay [6], -4.65%.

In the case of `Cc1cccc(Cl)c1OP(=O)(Oc1c(C)cccc1Cl)Oc1c(C)cccc1Cl`, the growth inhibition is -10.4% in assay [1]; -7.8% in assay [2]; -19.3% in assay [3]; -19.3% in assay [4]; 2.25% in assay [5]; -51.4% in assay [6].

On to `COc1cc2c(c3oc4cccc(O)c4c(=O)c13)[C@@H]1C=CO[C@@H]1O2`, for which the growth inhibition in assay [1] was -11.6%; in assay [2], -15.2%; in assay [3] it was -7.05%; in assay [4], 26.1%; in assay [5], -8.7%; in assay [6], -8.9%.

Turning to `O=C(Sc1c[nH]c(=O)[nH]c1=O)c1ccc(N(CCCl)CCCl)cc1`, the growth inhibition in assay [1] was 29.6%; in assay [2], -18.4%; in assay [3], 19.9%; in assay [4] it was -24.8%; in assay [5] it was -6.3%; in assay [6], -1.05%.

For the compound `CN(C)P1(=O)OCC(C(C)(C)C)CN1c1ccccc1` (stereo unspecified), the growth inhibition in assay [1] is -6.6%; in assay [2], 2.95%; in assay [3] it was -2.8%; in assay [4], -22.2%; in assay [5], -12.9%; in assay [6], -14.3%.

On to `CC(=O)C1CCC2C3CC=C4CC(OOS(=O)c5ccc(C)cc5)CCC4(C)C3CCC12C` (stereo unspecified), for which the growth inhibition in assay [1] was 43.2%; in assay [2], 20.1%; in assay [3], 46.2%; in assay [4], -31.4%; in assay [5], 22.4%; in assay [6], 24.1%.

Take `CNC1=C(N2CC2)C(=O)C(NC)=C(N2CC2)C1=O`: the growth inhibition in assay [1] is 7.7%; in assay [2] it was 28.3%; in assay [3], 17.9%; in assay [4], 10.8%; in assay [5], 13.8%; in assay [6], 36.4%.

`[Cl][Hg][Cl].c1ccc(N=P(c2ccccc2)(c2ccccc2)c2ccccc2)cc1`: the growth inhibition was 99.7% (active) in assay [1]; 99.8% (active) in assay [2]; 99.8% (active) in assay [3]; 99.5% (active) in assay [4]; 99.3% (active) in assay [5]; 99.6% (active) in assay [6].

For `O=c1[nH]cnc2c1ncn2-c1ccc(N(CCCl)CCCl)cc1`, the growth inhibition in assay [1] was 4.3%; in assay [2] it was 12.7%; in assay [3], 16%; in assay [4], -20.5%; in assay [5], -12.2%; in assay [6], 15.2%.

Regarding `c1ccc(CCN2CCCCC2)nc1`, the growth inhibition in assay [1] was 2.55%; in assay [2] it was -1.8%; in assay [3], -0.15%; in assay [4], -1.1%; in assay [5], 13.3%; in assay [6], -0.85%.

For `NC(=O)OC(CCl)CCl`, the growth inhibition is 35.2% in assay [1]; -10.1% in assay [2]; -9% in assay [3]; -13.3% in assay [4]; -10% in assay [5]; -4.3% in assay [6].

As for `Cn1c(=O)oc(=O)c2ccccc21`, the growth inhibition in assay [1] is -0.45%; in assay [2], -15.3%; in assay [3], -17.4%; in assay [4], -3.1%; in assay [5], -27.4%; in assay [6], 6.85%.

With `NC(=O)Oc1cc(OC(N)=O)cc(N(CCCl)CCCl)c1`, the growth inhibition in assay [1] is 32.8%; in assay [2], 34%; in assay [3], 36.6%; in assay [4] it was 12%; in assay [5], 40%; in assay [6], 40%.

For the compound `COc1cc2c(cc1O)CCN[C@H]2C`, the growth inhibition in assay [1] is -1.3%; in assay [2] it was -25.8%; in assay [3] it was -0.95%; in assay [4] it was -4.1%; in assay [5], 3.55%; in assay [6], -1.45%.

In the case of `C[C@]12CC[C@H]3[C@@H](CCC4=CC(=O)CC[C@@]43C)[C@]1(O)CC[C@]2(O)C(=O)CO`, the growth inhibition is 11.2% in assay [1]; -12.6% in assay [2]; -30.4% in assay [3]; -2.05% in assay [4]; -17.3% in assay [5]; -9.1% in assay [6].

Regarding `CCOC(=O)C(Cc1ccc(N(CCCl)CCCl)cc1)NC(=O)C(Cc1ccccc1)NC(=O)C(NC(=O)CNC(=O)C1CCCN1)C(C)C` (stereo unspecified) (H-PGVF[ξPhe(4-N(CH2CH2Cl)2)]-OEt; configuration not given here), the growth inhibition was -4.6% in assay [1]; 11.8% in assay [2]; 20.3% in assay [3]; 3.35% in assay [4]; 6.1% in assay [5]; 29.6% in assay [6].

With `CC(C)C1C=Cc2ccccc21` (stereo unspecified), the growth inhibition was 13.8% in assay [1]; 1.85% in assay [2]; 4.45% in assay [3]; -13.1% in assay [4]; -3.55% in assay [5]; 28.8% in assay [6].

With `CCCCCCNP(=O)(OCC)OCC`, the growth inhibition was -6% in assay [1]; -36.9% in assay [2]; 5.3% in assay [3]; 6.8% in assay [4]; -41.8% in assay [5]; 12.3% in assay [6].

As to `O=[N+]([O-])C(CO)CCCC(CO)[N+](=O)[O-]` (stereo unspecified), the growth inhibition is 11.7% in assay [1]; -6% in assay [2]; 5.65% in assay [3]; -37.1% in assay [4]; -20.4% in assay [5]; 11.4% in assay [6].
